# NPC1 prom act = activators of NPC1 promoter; hit rate 2.4% among 320,000; Huh7 NPC1 promoter luciferase reporter, 24 h; Potency, µM (highest dose often 9.22 µM), usual class: activators; AID 485313; note: nearly all actives have a fitted effect of over 60% in size
#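 NPC1 promoter–luciferase Huh7 cells; 24 h compound; luminescence.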
# FLuc modulator = inhibits or activates purified firefly luciferase, miR-21 counter-screen; P08659; purified FLuc, Km substrates, luminescence inhibition; Potency, µM (highest dose often 57.5 µM), hits mostly inhibitors; hit rate 6.9% among 360,000; AID 588342; note: nearly all actives have a fitted effect of over 55% in size
# Target sequence (P08659 whole entry, looked up): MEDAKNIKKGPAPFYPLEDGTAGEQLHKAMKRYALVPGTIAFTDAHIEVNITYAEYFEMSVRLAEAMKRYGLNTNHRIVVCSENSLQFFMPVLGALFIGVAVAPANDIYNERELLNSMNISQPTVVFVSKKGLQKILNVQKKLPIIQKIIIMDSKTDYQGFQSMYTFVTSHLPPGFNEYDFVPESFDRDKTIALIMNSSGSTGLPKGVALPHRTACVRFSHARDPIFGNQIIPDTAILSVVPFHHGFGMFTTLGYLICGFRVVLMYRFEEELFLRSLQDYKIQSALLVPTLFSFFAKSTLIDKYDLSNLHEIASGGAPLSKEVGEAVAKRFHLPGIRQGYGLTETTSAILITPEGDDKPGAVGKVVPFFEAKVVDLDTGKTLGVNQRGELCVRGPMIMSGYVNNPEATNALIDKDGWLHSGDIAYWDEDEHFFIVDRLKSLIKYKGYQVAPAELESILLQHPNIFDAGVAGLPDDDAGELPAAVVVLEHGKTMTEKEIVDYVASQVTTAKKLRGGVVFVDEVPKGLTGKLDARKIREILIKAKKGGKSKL
#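 Purified P. pyralis luciferase (10nM final) with 10uM D-luciferin and 10uM ATP (Km levels) in 50mM Tris acetate pH 7.5, 10mM Mg acetate, 0.01% Tween-20, 0.05% BSA; qHTS 6-point titration, ~60 µM downward; luminescence read.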
# ELG1 DNA repair = blocks ELG1-dependent DNA repair in HEK293T cells; HEK293T ELG1-luciferase reporter, luminescence, 16 h; DNA damage induced by 5-fluorouridine; Potency, µM (top dose mostly 46.1 µM), most hits filed as inhibitors; hit rate 2.3% among 330,000; AID 504467; note: nearly all actives have a fitted effect of over 55% in size
#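 Reporter activity after DNA damage by 5-fluorouridine is monitored. Compound-treated cells incubate 16 hr at 37 °C, then ONE-Glo is added for 30 min before luminescence reading.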
# Rab9 promoter act = activators of Rab9 promoter. hit rate 2.8% among 320,000. Potency, µM (top dose mostly 9.22 µM), usual class: activators. Huh7 Rab9 promoter-luciferase reporter, luminescence, 24 h; note: nearly all actives have a fitted effect of over 60% in size
#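 Using Huh7 cells stably transfected with Rab9 promoter–luciferase, compounds were incubated 24 h at 37 °C, 5% CO2; luciferase luminescence was read 10 min after reagent addition.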
# ELG1 genotoxic = induces genotoxicity in HEK293T cells with luciferase-tagged ELG1 | AID 504466 | Potency, µM (series often up to 46 µM), most hits filed as activators | hit rate 1.3% among 330,000 | HEK293T ELG1-luciferase reporter, luminescence, 16 h; note: nearly all actives have a fitted effect of over 60% in size
#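 ELG1-luciferase HEK293T cells, 2,000/well; compound pinned in; 16 hr, 37 °C, 5% CO2; ONE-Glo, 30 min RT; luminescence on CCD imager.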
# SMN2 splice up = SMN2 splice variant enhancement; HEK293 SMN2-luciferase splicing reporter, luminescence, 30-36 h; Potency, µM (doses to about 46.1 µM), most hits filed as activators; hit rate 2.8% among 210,000; note: nearly all actives have a fitted effect of over 55% in size
#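 HEK293 cells carry an SMN2 minigene-luciferase reporter in which exon 7 inclusion puts luciferase in frame. Cells were seeded at 2000 cells/well, attached for 10-12 hours, then exposed to compounds for 30-36 hours at 37C before ONE-Glo luminescence.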
# A number is an active result; 0 = inactive; ? = inconclusive; - = not tested or not shown; [ ] = dose if it differs, or a comment. Rows were chosen to be rich in hits. Some 9.2% of all compounds tested hit in one or more screens of this group. Calls come from the whole dose curve; as a rule, active = well fitted curve in the direction sought with a large enough effect; inconclusive = small, poorly fitted or top-dose-only effect, or another doubt; inactive = no such curve, though single readings can be large; an effect the other way counts as inactive or inconclusive.
SMILES,NPC1 prom act,FLuc modulator,ELG1 DNA repair,Rab9 promoter act,ELG1 genotoxic,SMN2 splice up
CN1CCN(c2ncnc3c2cnn3-c2cccc(Cl)c2)CC1,-,13µM,-,-,-,-
COc1cc(OC)cc(C(=O)N[C@H](C(=O)OCc2cc(=O)oc3cc(C)ccc23)C(C)C)c1,0,8.5µM,?,0,0,0
O=C(Nc1ccccc1C(=O)Nc1nnc(C(F)(F)F)s1)c1ccccc1,0,?,4.61µM,0,0,-
Cc1ccc2c(c1)nnn2C1CCN(CC(=O)N(c2ccccc2)c2ccccc2)CC1,0,0,16µM,0,0,-
N/C(=N\OC(=O)c1ccoc1)c1ccc(Br)cc1,2.5µM,6.7µM,?,3.2µM,3.7µM,-
CCC(CC)C(=O)N1CCCC(c2nc(-c3cccs3)no2)C1 (stereo not given),0,0[2.3 µM],0,0,0,0
Cc1cc(=O)n2c(nc3ccccc32)[nH]1,0,0,0,0,0,0
Cc1cc(C)n(C(C)CC(=O)Nc2ccc(C)c(N(C)C)c2)n1 (stereo not given),-,0,-,-,-,-
O=C(c1cnc(N2CCOCC2)c2ccccc12)N1CCN(c2ccccc2)CC1,-,0,-,-,-,-
O=c1c2c(nc3cc(-c4ccccc4)[nH]n13)CCC2,2.8µM,6µM,?,?,?,11µM
CCOC(=O)N1CCN(C(=O)COC(=O)CNC(=O)c2ccc(C)cc2)CC1,0,0,0,0,0,-
Cc1c(-c2ccccc2)[nH]n2c(=O)c3c(nc12)CCCC3,?,15µM,?,?,?,11µM
Cc1ccccc1OCC(=O)OCC(=O)c1cc(C)n(C2CC2)c1C,0,?,0,0,0,-
Cc1ccc(C(=O)CC(=O)c2ccc(C(C)(C)C)cc2)cc1,?,9.5µM,?,?,0,-
Cc1cccc(NC(=O)c2sc3nc(-c4ccccc4)cn3c2C)n1,0,?,18µM,0,0,0
CC(=O)c1ccc(N2CCN(C(=O)c3cc4c(-c5ccccc5F)nn(C)c4s3)CC2)cc1,0,0,18.4µM,0,0,0
Cc1onc(-c2ccccc2Cl)c1C(=O)O/N=C(\N)c1ccccc1,0,0,0,0,0,-
O=C(c1ccc(CN2CCOCC2)cc1)N1CCN(c2cccc(Cl)c2)CC1,0,0,0,0,0,0
CC(=O)N/C(=C\c1ccccc1)C(=O)OCCCOC(=O)/C(=C/c1ccccc1)NC(C)=O,0,0,0,0,0,-
COc1ccc(NC(=O)CO/N=C(\C)c2cccs2)cc1,0,0,0,0,0,0
COc1ccc(C(=O)Nc2ccc(-c3cc4ccccc4oc3=O)c(C)c2)cc1Br,-,?,-,-,-,0
CS(=O)(=O)N1N=C(c2ccccc2)CC1c1ccc2c(c1)OCO2 (stereo not given),3.5µM,21µM,?,2.8µM,?,?
CC1CCN(c2nc3nonc3nc2Nc2ccc(F)cc2)CC1,0,0,?,?,0,0
CCOC(=O)c1c(C)[nH]c(C(=O)COC(=O)C2(C)CC2(Cl)Cl)c1C (stereo not given),?,13µM,0,3.2µM,?,0
COc1ccc2nc3oc(C(=O)N4CCCCC4)cc3cc2c1,3.2µM,6.7µM,?,2.8µM,15µM,14µM
SMILES,NPC1 prom act,FLuc modulator,ELG1 DNA repair,Rab9 promoter act,ELG1 genotoxic,SMN2 splice up
Cc1cc(C)c2c(N)c(C(=O)NNC(=O)c3ccccc3)sc2n1,3.2µM,?,?,3.5µM,?,11µM
COc1cccc(CNn2c(-c3cccc(C)c3)nc3ccccc3c2=O)c1,0,0,21µM,0,0,0
O=C(O)CCCNc1cc(N2CCC3(CC2)OCCO3)c2noc3c2c1C(=O)c1ccccc1-3,3.98µM,10.7µM,?,2.24µM,?,0
COc1ccc(S(=O)(=O)c2cn(Cc3ccccc3)c3cc(N4CCCC4)c(F)cc3c2=O)cc1,-,0,-,-,-,-
Cc1ccc(-n2ccn(CC(=O)c3ccc(F)cc3)c(=O)c2=O)cc1C,-,0,-,-,-,-
Cc1nc2ccccn2c(=O)c1NC(=O)c1ccc(C(F)(F)F)cc1,-,0,-,-,-,-
Cn1cccc1CC(=O)N/N=C/c1ccc(C(C)(C)C)cc1,0,17µM,?,?,0,-
CSc1n[nH]c(-c2ccc(C(F)(F)F)cc2)n1,?,17µM,?,?,?,-
COc1cc(/C=C2/C(=N)N3C(=NC2=O)SN=C3S(C)(=O)=O)ccc1OC(=O)c1ccco1,0,11µM,?,0,0[9.26 µM],-
Cc1ccnc(NC(=O)CNC(=O)c2cccs2)c1,0,0,0,0,0,-
Cc1ccc(OC(=O)c2cccc(S(=O)(=O)N3CCCC3)c2)c(-n2nc3ccccc3n2)c1,3.55µM,?,?,3.98µM,?,11.2µM
O=C1NC[C@H](c2ccccc2)OC(=O)[C@H](Cc2ccc(F)cc2)CC/C=C/C[C@@H]1CC(=O)N(CCO)Cc1ccccc1,-,-,11.6µM,-,0,-
Cc1ccc(NC(=O)C2CCCN(S(=O)(=O)c3cccc4cccnc34)C2)c(Br)c1 (stereo not given),-,0,-,-,-,-
COc1ccc(/C=C2\S/C(=N/S(=O)(=O)c3cccs3)NC2=O)cc1,0,19µM,0,0,0,0
Cc1ccc(N2CC(C(=O)Nc3nnc(SCCN4CCOCC4)s3)CC2=O)cc1C (stereo not given),0,0,0,0,0,-
CC1CCN(CC(=O)Nc2sc3c(c2C#N)CCC3)CC1,0,0,0,0,0,-
CCn1c(SCC(=O)Nc2ccc3c(c2)OCCO3)nnc1C1CC1,0,15µM,0,0,0,-
O=C1CCCc2cc(S(=O)(=O)N3CCCC(C(=O)Nc4ccc(F)c(Cl)c4)C3)ccc2N1 (stereo not given),-,0,-,-,-,-
Cn1c(COc2ccc(C(=O)O)cc2)nc2ccccc21,0,0,0,0[1.84 µM],0,-
Cc1nn(-c2ccccc2)c(C)c1/C=N/NC(=O)c1cc(C2CC2)[nH]n1,0,17µM,0,0,?,?
CCOc1cccc(/C=C/C(=O)O)c1,0,0,?,0,0,0
Cc1ncsc1C(=O)Nc1nc2c(s1)CC(C)CC2 (stereo not given),1.78µM,2.13µM,?,?,2.06µM,12.6µM
O=C(NNC(=O)c1cccc(-n2cnnn2)c1)c1ccccc1,0,0,0,0,0,0
Cc1ccc(NS(=O)(=O)c2cccc(C(=O)NNC(=O)c3ccco3)c2)c(C)c1,0,0,0,0,0,-
CCN(C(=O)c1ccco1)c1nc(-c2ccc(OC)cc2)cs1,3.16µM,12µM,?,3.98µM,?,-
O=C(O)C1CCN(C(=O)COc2ccc3c(c2)oc(=O)c2ccccc23)CC1,0,?,0,0,0,-
O=C(Nc1cccc(C(F)(F)F)c1)c1ccc2nc(-c3ccco3)c(-c3ccco3)nc2c1,0,?,21µM,0,0,0
CC(C)(Oc1ccc(Cl)cc1)C(=O)Nc1nnc2n1CCS2,-,0,-,-,-,-

# Source: PubChem BioAssay (National Center for Advancing Translational Sciences (NCATS))
